High-throughput results (PubChem)
Shown are actives, neighbours in structure and some others; about 9.3% of the full set was active somewhere.
ELG1 repair inh – blocks ELG1-dependent DNA repair in HEK293T cells; HEK293T ELG1-luciferase reporter, luminescence, 16 h; DNA damage induced by 5-fluorouridine; AID 504467; Potency, µM (top dose mostly 46.1 µM), without a hit: at the top dose activity change, negative = inhibition, hits mostly inhibitors; 330,000 tested, 2.3% active; note: % is set by controls: 0 for no effect and ±100 for the full control effect; nearly all actives have a fitted effect of over 55% in size
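Step one: seed 2,000 cells per well. Step two: pin-transfer compound or DMSO alongside 5-fluorouridine. Step three: incubate 16 hr, 37 °C, 5% CO2. Step four: add ONE-Glo, wait 30 min, read luminescence.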
Rab9 promoter act – activators of Rab9 promoter. Huh7 Rab9 promoter-luciferase reporter, luminescence, 24 h. Potency, µM (doses to about 9.22 µM), for the others: at the top dose activation, negative = inhibition, hits mostly activators. 320,000 tested, 2.8% active. AID 485297; note: % of control where 0% means no effect; nearly all actives have a fitted effect of over 60% in size
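Huh7 reporter line, Rab9 promoter upstream of luciferase. Compound exposure 24 h at 37 °C in reduced-serum medium with 10% FBS. Read-out: luminescence.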
SMN2 splice enh – SMN2 splice variant enhancement; 210,000 tested, 2.8% active; Potency, µM (top dose mostly 46.1 µM), inactives show at the top dose activity change, positive = activation, most hits filed as activators; HEK293 SMN2-luciferase splicing reporter, luminescence, 30-36 h; note: % of control where 0% means no effect; nearly all actives have a fitted effect of over 55% in size
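HEK293 cells carry an SMN2 […]–luciferase reporter in which exon 7 inclusion puts luciferase in frame. Cells were plated 10-12 h before compound addition, then incubated 30-36 h at 37C. ONE-Glo luminescence was read; sodium butyrate at 4.5 mM final served as control.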
NPC1 promoter act – activates the NPC1 promoter; Huh7 NPC1 promoter luciferase reporter, 24 h; Potency, µM (highest dose often 9.22 µM), for the others: top-dose activation, hits mostly activators; 320,000 tested, 2.4% active; AID 485313; note: % of control where 0% means no effect; nearly all actives have a fitted effect of over 60% in size
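Huh7 cells stably carrying NPC1 promoter–luciferase, plated in Opti-MEM with 10% FBS for 2 h, were exposed to compound in DMSO for 24 h at 37 °C; luciferase reagent was added for 10 min and luminescence read.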
FLuc counter – firefly luciferase modulation, counter-screen for miR-21 project; P08659; purified FLuc, Km substrates, luminescence inhibition; Potency, µM (series often up to 57.5 µM), without a hit: top-dose activity change, negative = inhibition, hits mostly inhibitors; 360,000 tested, 6.9% active;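 note: plate controls were vehicle for no effect and reference inhibitor for full effect; nearly all actives have a fitted effect of over 55% in size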
Target sequence (P08659 whole entry, looked up): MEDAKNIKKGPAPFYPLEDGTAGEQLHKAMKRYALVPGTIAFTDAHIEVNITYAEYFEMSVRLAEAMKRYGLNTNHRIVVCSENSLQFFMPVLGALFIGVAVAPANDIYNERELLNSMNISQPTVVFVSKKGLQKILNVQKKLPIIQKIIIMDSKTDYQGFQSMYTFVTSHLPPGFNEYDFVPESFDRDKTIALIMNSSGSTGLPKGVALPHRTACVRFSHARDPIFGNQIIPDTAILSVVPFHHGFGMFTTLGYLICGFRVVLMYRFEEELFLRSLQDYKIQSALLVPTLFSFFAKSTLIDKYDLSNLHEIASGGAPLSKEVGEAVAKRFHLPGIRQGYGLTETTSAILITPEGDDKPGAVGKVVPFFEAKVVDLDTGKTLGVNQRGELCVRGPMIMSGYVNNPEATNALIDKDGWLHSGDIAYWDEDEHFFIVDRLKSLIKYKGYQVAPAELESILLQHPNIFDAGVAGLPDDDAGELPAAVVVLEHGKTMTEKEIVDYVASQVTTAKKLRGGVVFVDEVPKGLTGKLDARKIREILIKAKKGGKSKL
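Purified P. pyralis luciferase (10nM final) with 10uM D-luciferin and 10uM ATP (Km levels) in 50mM Tris acetate pH 7.5, 10mM Mg acetate, 0.01% Tween-20, 0.05% BSA; qHTS 6-point titration, ~60 µM downward; luminescence read.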
ELG1 genotox – inducers of genotoxicity in HEK293T ELG1-luciferase cells; 330,000 tested, 1.3% active; Potency, µM (series often up to 46 µM), for the others: at the highest dose activity change, positive = activation, actives largely listed as activators; HEK293T ELG1-luciferase reporter, luminescence, 16 h; AID 504466; note: % of control where 0% means no effect; nearly all actives have a fitted effect of over 60% in size
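DMSO vehicle served as control against compound-treated ELG1-luciferase HEK293T cells; exposure lasted 16 hr at 37 °C and 5% CO2, followed by ONE-Glo luminescence detection after 30 min.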
* = called active by the depositor; ? = inconclusive; nt = no result shown; [ ] = dose if it differs, or a comment. Calls come from the whole dose curve; as a rule, active = well fitted curve in the direction sought with a large enough effect; inconclusive = small, poorly fitted or top-dose-only effect, or another doubt; inactive = no such curve, though single readings can be large; an effect the other way counts as inactive or inconclusive. Potency is the fitted concentration of half-maximal effect.

SMILES	ELG1 repair inh	Rab9 promoter act	SMN2 splice enh	NPC1 promoter act	FLuc counter	ELG1 genotox
CCc1cc(C(=O)NNC(=S)NC2CCCCC2)cs1	?	3.5µM*	nt	3.5µM*	-11%	-4%
CCCCCCOC(=O)C(C#N)c1nc2ccccc2nc1N1CCN(CC)CC1 (stereo unspecified)	-26%	8%	0%	-2%	1%	-3%
O=C(CSc1nncc2ccccc12)Nc1ccc(C(=O)O)cc1	?	-4%	nt	-7%	-15%	2%
COc1ccc(CN2C(=O)c3ccccc3C(/C=N/OCc3ccc(Cl)cc3)C2=O)cc1 (stereo unspecified)	3%	-3%	-61%	-4%	21µM*	-8%
COc1cc(OC)c(OC)cc1CNC(=O)c1ccc(S(=O)(=O)N2CCCCC2)cc1	-16%	-4%	nt	-4%	8%	-1%
Cc1cccc(-c2nc3sc(C)cc3c(=O)o2)c1	?	13%	nt	23%	2.7µM*	12%
COc1ccc(Nc2cc(Nc3ccccc3)ncn2)cc1	?	2µM*	nt	2µM*	?	?
CC1(C)CC(=O)c2c(O)cc(OCC(=O)Nc3ccc(S(N)(=O)=O)cc3)cc2O1	?	-8%	nt	6%	-10%	-6%
Cc1ccc(C(=O)Cn2nc(C(=O)O)c3ccccc3c2=O)cc1C	0%	13%	nt	4%	6.7µM*	1%
CN1C(=O)COc2ccc(C(=O)c3oc4ccccc4c3-c3cnc4c(c3)COc3ccccc3-4)cc21	9.2µM*	1%	-2%	-7%	?	-6%
CN(C)c1ccc(SC#N)cc1	18µM*	5%	nt	-3%	-11%	-10%
